Screen size: about 48,000 compounds; about 13,000 (27%) showed an effect of 50% or more. This is one part of the list.
Test system: Wolbachia pipientis
Assay: Anti-Wolbachia Cell-Based Screen
Format: functional
Parameters: scale not given: in the data most compounds retested in dose-response had high values
Conditions: 5 µM

Row | Compound | Percent Effect
1 | c1cnc(N2CCC(NCc3cnc(C4CCC4)s3)CC2)nc1 | 3.36%
2 | COc1nc2c(cc1C(=O)N(C)Cc1noc3c1CCCC3)CCC2 | -4.32%
3 | O=C(NCC(F)(F)F)C1CSCN1S(=O)(=O)c1ccc(F)cc1 (configuration not stated) | 3.931%
4 | COCCNC(=O)C1(CCCc2cccnc2)CCCN1C (configuration not stated) | 112.4%
5 | CCCC(=O)NC1CCCN(Cc2cccs2)C1 (configuration not stated) | 90.44%
6 | N#CCCn1nc(C(F)(F)F)c2c1CCCC2 | 118.8%
7 | O=C(Nc1ccccc1C(=O)NCCN1CCOCC1)c1ccco1 | 0.2432%
8 | CCc1nc(C)c(C(C)N(C)CCOC)s1 (configuration not stated) | -4.092%
9 | Cc1nc(NCCSc2ccccn2)c2c(C)noc2n1 | 2.263%
10 | COCCNC(=O)CN(C)Cc1ccc(F)cc1Cl | 14.02%
11 | COc1ccc(-n2cnnc2SCCC#N)cn1 | -2.783%
12 | CCS(=O)(=O)N1CCC(OC)c2ccccc2N(CC(=O)NC)C(=O)C1 (configuration not stated) | 115.1%
13 | O=C(CCCn1cncn1)NC1(c2ccc(Cl)cc2)CCC1 | -16.99%
14 | CN(C)C(CNCc1nc(-c2ccsc2)no1)c1cccs1 (configuration not stated) | 32.89%
15 | CCCS(=O)(=O)N1CCN(c2ccnc(N3CCCC3)n2)CC1 | 2.468%
16 | Cc1c[nH]c(CN2CC[C@@]3(O)CCN(C(=O)C4CCC4)C[C@H]3C2)n1 | 3.285%
17 | Cc1cccc(NC(=O)N2CCCn3cnc(CN(C)C(C)C)c3C2)c1.O=C(O)C(F)(F)F | 110.9%
18 | COc1cc(C)ccc1C(=O)N1C[C@@H](CN(C)CCO)[C@@H](CO)C1 | -2.888%
19 | O=C(NCc1ccccc1-n1cccn1)N1CCN2CCCCC2C1 (configuration not stated) | -0.3123%
20 | COc1ccc(CNC2CCC(O)CC2)cc1OCCCC#N (configuration not stated) | 107.9%
21 | COc1ncccc1CNC(=O)c1cccc(C)n1 | 6.477%

Row | Compound | Percent Effect
22 | Cc1ccc(-c2noc(CN3CCC(c4ccn[nH]4)CC3)n2)cc1 | -38.16%
23 | Brc1cccc(C2(CNCc3cc[nH]c3)CCOCC2)c1 | -10.11%
24 | O=C(NCc1cccnc1)NCC(O)c1cccc(C(F)(F)F)c1 (configuration not stated) | -14.42%
25 | COCCN1CCC(NC(=O)NCC2(c3ccccc3)CC2)C1 (configuration not stated) | -5.464%
26 | CO[C@@H]1CCN(c2ncc(F)cn2)[C@H]1Cc1cnn(C)c1 | 112%
27 | Cc1ccc(NC2CCN(C(=O)c3cc[nH]n3)CC2)nn1 | -5.889%
28 | COc1ccc([C@@H]2CN(c3cc(OC)nc(N)n3)C[C@H]2N(C)C)cc1 | -18.13%
29 | CN(C)Cc1nn(C)c2c1CN(S(=O)(=O)c1ccccc1F)C2 | 3.844%
30 | COc1ccc(C(=O)NC2CC2)c(OC2CCN(C(C)CO)CC2)c1 (configuration not stated) | -4.273%
31 | O=C([C@H]1C[C@H]2OCC[C@H]2N(C(=O)c2ccncc2)C1)N1CCCCO1 | 15.67%
32 | CN(C)CCOCc1nnc2n1CCN(Cc1ccc(F)cc1)CC2.O=C(O)C(F)(F)F.O=C(O)C(F)(F)F | 109.9%
33 | CC(=O)NC1CCCN(Cc2ccc(-n3ccnc3)cc2)C1 (configuration not stated) | 4.103%
34 | COc1ccc(CC(=O)N2CCN(C)c3ncccc3C2)cc1.O=C(O)C(F)(F)F | 1.148%
35 | Cc1cc(C[C@@H]2CCC[C@H]2NCc2cccc(F)c2F)on1.O=C(O)CC(O)(CC(=O)O)C(=O)O | 111.2%
36 | Cc1nn(CCC#N)c(C)c1CCC(=O)N(C)Cc1ccc(F)cc1F | 10.09%
37 | O=S(=O)(N1CCOCC1)N1CCOC(CCCc2ccccc2)C1 (configuration not stated) | 5.354%
38 | CN(Cc1nnc(C2CC2)n1C)C1CCN(Cc2ccon2)C1 (configuration not stated) | -8.64%
39 | CCc1ocnc1C(=O)N1CCOCC1CC(=O)c1ccccc1 (configuration not stated) | -28.11%
40 | Cc1cc(-c2ccc(=O)n(C3CCN(C(=O)C4CC4)CC3)n2)c(C)o1 | 96.13%
41 | CC(CN(C)Cc1cccc(-n2cccn2)c1)C(F)(F)F (configuration not stated) | 100.7%
42 | Cc1cc(C)c(OCC(=O)NS(=O)(=O)c2cccnc2)c(C)c1 | -6.374%

Row | Compound | Percent Effect
43 | N#Cc1cccc(Cl)c1NCCc1n[nH]c(=O)[nH]1 | -15.54%
44 | O=C(c1cnc(O)c(Cl)c1)N1CCCC(c2nccs2)C1 (configuration not stated) | 105%
45 | Cn1cc(-c2csc(N3CCSCC3)n2)cn1 | -8.104%
46 | CC(O)(CN1CCC(O)CC1)c1cccc(C(F)(F)F)c1 (configuration not stated) | 104.1%
47 | CCc1cnc(N2CC[C@H]3[C@@H]2CCC(=O)N3c2cccnc2)nc1.O=C(O)C(F)(F)F.O=C(O)C(F)(F)F | 93.01%
48 | Clc1ccc(OCCN2CCN(CCn3cncn3)CC2)cc1 | -7.454%
49 | CC(C)c1cc(N[C@@H](CO)C(N)=O)n2nccc2n1 | 27.01%
50 | Cc1cc(=O)n(CCNS(=O)(=O)c2ccccc2)cn1 | 113.1%
51 | CCOCC1CN(C(=O)N(C)C)Cc2nnn(CC3CC3)c21 (configuration not stated) | -7.85%
52 | CCN(c1ccc(C(=O)Nc2c(C)nn(C(C)C)c2C)cc1)C(C)C | -6.116%
53 | CCn1nc(CC(C)C)cc1C(=O)N1CCN([C@H]2CCCC[C@@H]2O)CC1 | 0.6704%
54 | O=C(c1ccc(=O)[nH]n1)N1CCc2ccccc21 | 6.411%
55 | Cc1cc(N2CCCN(c3ccnc(C)c3)CC2)ccn1 | 10.82%
56 | Cc1nc(C(=O)N2CCCC(c3nc(C(C)C)cs3)C2)c[nH]1 (configuration not stated) | 27.35%
57 | CC(C)C(=O)N1CCC2(CN(CC3CCCC3)C2)C1.O=C(O)C(F)(F)F | -3.433%
58 | CC(C)C(C)(C#N)NC(=O)CN1CCCN(Cc2ccccc2F)CC1 (configuration not stated) | 1.272%
59 | Cc1nc(-c2ccc(CNS(=O)(=O)N(C)C)cc2)ccc1C(N)=O | 115%
60 | CS(=O)(=O)N1CC(c2ncn3ccccc23)C1 | 16%
61 | Cc1ccccc1C(C#N)NC(=O)CCCOc1cccnc1 (configuration not stated) | 81.76%
62 | CCCc1cc(C(=O)N(Cc2cccnc2)C[C@@H]2CCC(=O)N2)no1 | -10.16%

Source: ChEMBL document CHEMBL3988442, “University of Dundee, Small-Polar-MMV Screening Library” (2021)
